# Records with an inconclusive call do not appear. A call without a number means that no potency is given here. The source made the active and inactive calls. Unless noted, calls follow the shape of the dose curve; as a rule, active = well fitted curve in the direction sought with a large enough effect; inconclusive = small, poorly fitted or top-dose-only effect, or another doubt; inactive = no such curve, though single readings can be large; an effect the other way counts as inactive or inconclusive.
# Legend:
# [1] = qHTS for differential inhibitors of proliferation of Plasmodium falciparum line GB4 (AID 1816); conditions: Potency: Plasmodium falciparum GB4 proliferation inhibition
# [2] = molecular target: Ferritin light chain (Equus caballus) (UniProt P02791); assay: qHTS Validation Assay for Identification of Novel General Anesthetics (AID 2323)
# In short: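 10 uM horse-spleen apoferritin + 1-AMA (50% saturated, PBS); cpd pin-transferred, 10 min RT. Ex 380/Em 535 nm endpoint. Activity normalized between free 1-AMA and 1-AMA/apoferritin; 4-parameter Hill fit of concentration-response.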
# [3] = Quantitative high throughput screen for delayed death inhibitors of the malarial parasite plastid, 96 hour incubation (AID 488745); also: nearly all actives have a fitted effect of over 70% in size
# In short: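 Decreased firefly luciferase luminescence indicates inhibited growth of reporter-integrated P. falciparum after two generations (96 h, 37 C, 5% CO2). Infected erythrocytes at 0.1% parasitemia, 2% hematocrit, in Albumax-supplemented RPMI 1640.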
# [4] = molecular target: Voltage-gated inwardly rectifying potassium channel KCNH2 (Homo sapiens) (UniProt Q12809); assay: qHTS Assay for Small Molecule Inhibitors of the Human hERG Channel Activity (AID 588834);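 also: top concentration of the series differs between compounds; lower thallium flux fluorescence means stronger hERG block; nearly all actives have a fitted effect of over 50% in size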
# In short: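 Thallium-flux (FluxOR) read-out on FDSS: fluorescence read 10 s before and 2 min after stimulation buffer. hERG-BacMam-transduced U2OS cells, compound exposure about 10 min. AC50 by standard Hill equation.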
# [5] = molecular target: Lysosomal acid glucosylceramidase (Homo sapiens) (UniProt P04062); assay: Glucocerebrosidase-p2 (AID 348; in the data active = potency below about 10 µM; also: potency is read from the fitted curve at half-maximal effect); conditions: purified GBA, blue fluorogenic substrate, 40 min
# In short: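 Normal human glucocerebrosidase (0.2 nM) with blue fluorogenic substrate (80 uM final) in citrate/phosphate pH 5.9 with 10mM sodium taurocholate, 0.01% tween-20; 40 min RT, NaOH/glycine stop; fluorescence Ex 365/Em 440; AC50 from a titration from 0.6 nM upwards.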
# [6] = system: CP215; assay: qHTS profiling for inhibitors of Plasmodium falciparum proliferation (AID 504749); also: nearly all actives have a fitted effect of over 60% in size; also: potency is read from the fitted curve at half-maximal effect; conditions: P. falciparum in erythrocytes, SYBR Green DNA, 72 h; series mostly up to 28.7 µM
# In short: (§1)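 SYBR Green fluorescence of parasite DNA, read after lysis and overnight dark incubation, measured growth over 72 h in erythrocyte culture at 0.3% parasitemia and 2.5% hematocrit. Data normalised to DMSO and 0.29 uM artemisinin, with plate-drift correction.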
# [7] = system: CP237; assay: as above; conditions: P. falciparum in erythrocytes, SYBR Green DNA, 72 h; series mostly up to 28.7 µM
# In short: as §1
# [8] = system: CP262; assay: as above; conditions: P. falciparum in erythrocytes, SYBR Green DNA, 72 h; series mostly up to 28.7 µM
# In short: as §1
# [9] = system: CP266; assay: as above; conditions: P. falciparum in erythrocytes, SYBR Green DNA, 72 h; series mostly up to 28.7 µM
# In short: as §1
# [10] = system: CP315; assay: as above; conditions: P. falciparum in erythrocytes, SYBR Green DNA, 72 h; series mostly up to 28.7 µM
# In short: as §1
# [11] = system: CP325; assay: as above; conditions: P. falciparum in erythrocytes, SYBR Green DNA, 72 h; series mostly up to 28.7 µM
# In short: as §1
# [12] = system: Dd2; assay: as above; conditions: P. falciparum in erythrocytes, SYBR Green DNA, 72 h; series mostly up to 28.7 µM
# In short: as §1
# [13] = system: FAB9; assay: as above; conditions: P. falciparum in erythrocytes, SYBR Green DNA, 72 h; series mostly up to 28.7 µM
# In short: as §1
# [14] = system: HB3; assay: as above; conditions: P. falciparum in erythrocytes, SYBR Green DNA, 72 h; series mostly up to 28.7 µM
# In short: as §1
# [15] = system: ICS; assay: as above; conditions: P. falciparum in erythrocytes, SYBR Green DNA, 72 h; series mostly up to 28.7 µM
# In short: as §1
# [16] = system: JCK; assay: as above; conditions: P. falciparum in erythrocytes, SYBR Green DNA, 72 h; series mostly up to 28.7 µM
# In short: as §1
# [17] = system: TAB165; assay: as above; conditions: P. falciparum in erythrocytes, SYBR Green DNA, 72 h; series mostly up to 28.7 µM
# In short: as §1
# [18] = molecular target: Cytochrome P450 2D6 (Homo sapiens) (UniProt P10635); assay: Cytochrome P450 family 2 subfamily D member 6 (CYP2D6) small molecule antagonists: luciferase biochemical (cell-free) qHTS assay (AID 1645840; active = well fitted curve in the direction sought with a large enough effect in the repeat runs; an effect the other way counts as inactive or inconclusive; also: nearly all actives have a fitted effect of over 55% in size; also: potency is read from the fitted curve at half-maximal effect)
# In short: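 P450-Glo CYP2D6 system: proluciferin substrate converted by enzyme to luciferin, read by luminescence proportional to activity. Enzyme-substrate mix with compound 10 min at room temperature, then NADPH regeneration 1 h before detection reagent.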
# [19] = NCATS anti-infectives library activity on HEK293 viability as a counter-qHTS vs the C. elegans viability qHTS (AID 1745854)
# In short: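 Cytotoxicity counter-screen to a worm viability qHTS: CellTiter-Glo luminescence read 10 min after reagent addition. Compounds (final up to 41.7 uM, a 1:5 dilution series) incubated 24 hr at 37C with 1,500 HEK293 cells per well; digitonin control.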
# [20] = qHTS drug screen for cell cycle checkpoint inhibitors in PARPi-resistant BRCA-mutant ovarian cancer cell lines. (AID 1963452; calls by dose curve); conditions: PEO1/OlaR viability, CellTiter-Glo luminescence, 96 h, stronger effect = lower value
# In short: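 PEO1, PEO4 and PEO1/OlaR ovarian cancer cells, 600 per well, exposed 96 h at 37C to a dilution series. Viability read by CellTiter-Glo luminescence, normalized to DMSO and empty wells; activity summarized as Z-AUC.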
# Chain of Cytochrome P450 2D6 (Homo sapiens) (P10635 whole entry, looked up): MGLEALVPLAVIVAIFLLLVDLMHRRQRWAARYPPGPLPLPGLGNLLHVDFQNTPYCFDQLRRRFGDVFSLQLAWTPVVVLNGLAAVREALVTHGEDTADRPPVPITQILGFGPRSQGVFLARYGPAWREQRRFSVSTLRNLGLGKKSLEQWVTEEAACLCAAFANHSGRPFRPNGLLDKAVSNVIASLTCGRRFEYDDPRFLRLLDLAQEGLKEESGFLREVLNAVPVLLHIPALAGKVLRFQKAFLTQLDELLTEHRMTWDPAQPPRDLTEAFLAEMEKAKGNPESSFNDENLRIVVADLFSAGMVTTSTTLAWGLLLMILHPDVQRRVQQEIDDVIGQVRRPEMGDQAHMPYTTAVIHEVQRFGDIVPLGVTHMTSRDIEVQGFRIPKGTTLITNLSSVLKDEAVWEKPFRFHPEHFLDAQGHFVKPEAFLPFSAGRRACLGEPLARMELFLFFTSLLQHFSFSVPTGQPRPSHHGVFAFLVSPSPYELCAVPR
# Chain of Voltage-gated inwardly rectifying potassium channel KCNH2 (Homo sapiens) (Q12809 whole entry, looked up): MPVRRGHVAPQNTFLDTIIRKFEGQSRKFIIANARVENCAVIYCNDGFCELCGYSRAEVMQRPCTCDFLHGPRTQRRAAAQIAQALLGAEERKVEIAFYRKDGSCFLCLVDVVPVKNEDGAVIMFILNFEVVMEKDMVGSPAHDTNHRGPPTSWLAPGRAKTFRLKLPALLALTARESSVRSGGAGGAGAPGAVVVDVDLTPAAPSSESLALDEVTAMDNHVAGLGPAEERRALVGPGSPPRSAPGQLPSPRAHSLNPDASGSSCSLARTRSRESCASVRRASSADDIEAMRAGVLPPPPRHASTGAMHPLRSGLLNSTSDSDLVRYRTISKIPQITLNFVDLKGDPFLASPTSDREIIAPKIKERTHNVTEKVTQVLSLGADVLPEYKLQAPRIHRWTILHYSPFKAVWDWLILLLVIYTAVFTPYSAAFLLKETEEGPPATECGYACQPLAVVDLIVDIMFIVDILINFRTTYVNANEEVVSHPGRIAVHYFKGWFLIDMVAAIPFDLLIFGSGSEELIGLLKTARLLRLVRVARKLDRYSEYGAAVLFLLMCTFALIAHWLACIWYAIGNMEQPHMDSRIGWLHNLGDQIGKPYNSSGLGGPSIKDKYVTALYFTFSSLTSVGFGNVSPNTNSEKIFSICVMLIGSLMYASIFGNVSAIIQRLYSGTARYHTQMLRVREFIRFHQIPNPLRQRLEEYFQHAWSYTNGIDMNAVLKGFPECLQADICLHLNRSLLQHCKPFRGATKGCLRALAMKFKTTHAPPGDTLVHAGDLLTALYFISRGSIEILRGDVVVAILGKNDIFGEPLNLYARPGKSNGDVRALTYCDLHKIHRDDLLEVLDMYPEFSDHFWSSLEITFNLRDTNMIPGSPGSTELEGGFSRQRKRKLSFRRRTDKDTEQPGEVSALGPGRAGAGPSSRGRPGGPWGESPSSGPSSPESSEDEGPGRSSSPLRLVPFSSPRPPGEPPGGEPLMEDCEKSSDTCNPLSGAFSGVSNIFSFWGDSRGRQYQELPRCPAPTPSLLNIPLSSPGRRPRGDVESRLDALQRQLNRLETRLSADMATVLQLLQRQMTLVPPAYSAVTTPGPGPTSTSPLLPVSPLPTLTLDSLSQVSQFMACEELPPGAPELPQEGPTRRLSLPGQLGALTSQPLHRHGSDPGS
# Chain of Lysosomal acid glucosylceramidase (Homo sapiens) (P04062 whole entry, looked up): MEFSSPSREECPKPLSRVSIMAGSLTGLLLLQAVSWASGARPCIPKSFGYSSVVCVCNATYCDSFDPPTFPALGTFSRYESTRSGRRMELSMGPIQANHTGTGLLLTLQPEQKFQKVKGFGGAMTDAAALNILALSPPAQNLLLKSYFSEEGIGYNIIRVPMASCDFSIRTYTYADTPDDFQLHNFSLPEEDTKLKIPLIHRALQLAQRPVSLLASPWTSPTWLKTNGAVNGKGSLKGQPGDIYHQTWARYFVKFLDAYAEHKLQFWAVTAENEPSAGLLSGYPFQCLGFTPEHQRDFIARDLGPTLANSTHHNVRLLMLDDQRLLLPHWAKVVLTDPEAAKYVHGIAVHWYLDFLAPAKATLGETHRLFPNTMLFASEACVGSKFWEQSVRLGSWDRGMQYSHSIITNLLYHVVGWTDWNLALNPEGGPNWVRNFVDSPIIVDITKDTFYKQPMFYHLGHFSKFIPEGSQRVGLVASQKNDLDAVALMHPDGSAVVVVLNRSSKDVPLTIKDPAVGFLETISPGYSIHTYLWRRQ
# Chain of Ferritin light chain (Equus caballus) (P02791 2-175 limits assumed): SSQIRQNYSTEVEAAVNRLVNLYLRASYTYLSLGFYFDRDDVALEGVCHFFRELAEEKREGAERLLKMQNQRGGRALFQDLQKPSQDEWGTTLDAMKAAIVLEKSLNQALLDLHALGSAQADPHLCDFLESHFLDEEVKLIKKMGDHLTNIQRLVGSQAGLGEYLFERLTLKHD
structure (smiles),measurement,setting,value
COc1ccccc1NC(=O)Nc1nc(-c2cccnc2)nc2ccccc12,Potency,[1],inactive
same,outcome,[2],inactive
same,Potency,[3],inactive
same,Potency,[4],inactive
COC(=O)[C@@H]1[C@@H]2C[C@H]3c4[nH]c5ccccc5c4CCN3C[C@@H]2CC[C@@H]1O,Potency,[5],> 11.4 µM (inactive)
same,Potency,[6],inactive
same,Potency,[7],inactive
same,Potency,[8],inactive
same,Potency,[9],inactive
same,Potency,[10],inactive
same,Potency,[11],inactive
same,Potency,[12],inactive
same,Potency,[13],inactive
same,Potency,[14],inactive
same,Potency,[15],inactive
same,Potency,[16],inactive
same,Potency,[17],inactive
Cc1nccn1CC1CCC2C(C1=O)c1ccccc1N2C (stereo not given),Potency,[18],12 µM (active)
O=C1CC[C@H](C(=O)O)N1,Potency,[18],inactive
COc1cc(CNC(=O)CCCC/C=C\C(C)C)ccc1O,outcome,[19],inactive
C[C@@H](C(=O)O)c1ccc(-c2ccccc2)c(F)c1,Potency,[18],inactive
same,Potency,[6],inactive
same,Potency,[7],inactive
same,Potency,[8],inactive
same,Potency,[9],inactive
same,Potency,[10],inactive
same,Potency,[11],inactive
same,Potency,[12],inactive
same,Potency,[13],inactive
same,Potency,[14],inactive
same,Potency,[15],inactive
same,Potency,[16],inactive
same,Potency,[17],inactive
CCOC(=O)C(CCc1ccccc1)NC1CCc2ccccc2N(CC(=O)O)C1=O (stereo not given),Potency,[6],inactive
same,Potency,[7],10 µM (active)
same,Potency,[8],inactive
same,Potency,[9],inactive
same,Potency,[10],inactive
same,Potency,[11],inactive
same,Potency,[12],11.2 µM (active)
same,Potency,[13],inactive
same,Potency,[14],inactive
same,Potency,[15],6.31 µM (active)
same,Potency,[16],inactive
same,Potency,[17],11.2 µM (active)
CNC(=O)[C@H]1O[C@@H](n2cnc3c(NCc4cccc(I)c4)nc(Cl)nc32)[C@H](O)[C@@H]1O,Z-AUC,[20],0.981 (inactive)
same,Z-AUC,[20]; measured here: PEO1 parental Z-AUC,0.685
same,Z-AUC,[20]; measured here: PEO4 Z-AUC,0.71
C[N+](C)(C)CCC(=O)c1cccc2ccccc12,Potency,[1],inactive
same,Potency,[4],inactive
N#CC(=C(/N)Sc1ccccc1N)/C(C#N)=C(\N)Sc1ccccc1N,outcome,[19],inactive
C[C@@H](C[C@H](N)C(=O)O)C(=O)O,Potency,[5],> 11.4 µM (inactive)
O=C1CCc2c(ccc3ccccc23)O1,outcome,[19],inactive
NCCNS(=O)(=O)c1cccc2cnccc12,outcome,[2],inactive
same,Potency,[3],inactive
